This is a sample that favours compounds with a hit; in the whole collection about 10% have one here.
ALDH1A1 block: blocks purified human ALDH1A1 activity | P00352 | Purified ALDH1A1, NADH fluorescence, propionaldehyde substrate | Potency, µM (top dose mostly 75.3 µM), inactives show at the highest dose activity, negative = inhibition, actives largely listed as inhibitors | 7.3% of 220,000 active;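 further: potency means the concentration at half of the fitted maximal effect; plate controls were no enzyme wells and a reference inhibitor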
Target sequence (P00352 whole entry, looked up): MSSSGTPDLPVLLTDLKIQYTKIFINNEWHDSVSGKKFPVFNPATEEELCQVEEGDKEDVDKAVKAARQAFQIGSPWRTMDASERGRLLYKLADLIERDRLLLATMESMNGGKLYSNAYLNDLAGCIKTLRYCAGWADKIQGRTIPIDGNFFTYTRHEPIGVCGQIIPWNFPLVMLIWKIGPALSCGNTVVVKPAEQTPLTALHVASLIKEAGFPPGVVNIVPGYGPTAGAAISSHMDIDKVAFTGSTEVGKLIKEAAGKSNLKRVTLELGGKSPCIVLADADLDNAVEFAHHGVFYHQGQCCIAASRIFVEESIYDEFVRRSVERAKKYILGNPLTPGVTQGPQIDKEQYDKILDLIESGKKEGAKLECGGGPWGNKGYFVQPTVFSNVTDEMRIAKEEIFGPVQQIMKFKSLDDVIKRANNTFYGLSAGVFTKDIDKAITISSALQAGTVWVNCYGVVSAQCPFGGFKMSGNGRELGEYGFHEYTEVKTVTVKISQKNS
PNC assembly inh: blocks assembly of the perinucleolar compartment; activity change (PNC), negative = inhibition, % at 10 µM; AID 2417; PC3M PTB-GFP, PNC prevalence imaging, 16 h; hits give low values; 3.1% of 140,000 active;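 active means readout at or below -70, meaning at least 70% loss of cells showing the perinucleolar compartment, a nuclear body marking cancer cells; inconclusive means readout between -30 and a set limit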;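 further: plate controls were DMSO wells for no effect and camptothecin positive control wells for full effect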
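Read-out is percentage of cells bearing a perinucleolar compartment, from automated 20x imaging of fixed, Hoechst-stained PC3M PTB-GFP cells. Cells were seeded 4 h, then exposed 16 h to compound (23 nl of library stock) in duplicate plates.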
KinaseGlo FLuc: counter-screen: inhibitors of Kinase-Glo firefly luciferase; Kinase-Glo luciferase, ATP luminescence, 8 min; Potency, µM (doses to about 38.3 µM), for inactives: at the highest dose activity change, negative = inhibition, hits mostly inhibitors; 0.28% of 200,000 active; active means well fitted inhibition curve with a large enough effect; inconclusive means small, poorly fitted or top-dose-only effect; further: potency means the concentration at half of the fitted maximal effect; nearly all actives have a fitted effect of over 60% in size
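Luminescence was the read-out, taken after 8-minute incubation at ambient temperature. Luciferase turned over luciferin with 10 uM ATP in imidazole pH 7.2 buffer containing KCl, MgCl2, Tween 20 and BSA.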
HPGD block: blocks human HPGD enzyme activity; AID 894; Potency, µM, for the others: top-dose activity change, negative = inhibition, most hits filed as inhibitors; purified HPGD, NADH fluorescence kinetic, PGE2 substrate; P15428; 4.3% of 150,000 active; further: potency means the concentration at half of the fitted maximal effect
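20 nM HPGD preincubated 15 min at room temperature with compound in 50 mM Tris-HCl pH 8, 0.01% Tween 20. Started with 1 mM NAD+ and 30 uM prostaglandin E2; NADH fluorescence (360/450 nm) read 5 times over 30-s intervals, last minus first.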
Lamin A splicing: modulators of lamin A splicing. HeLa LMNA splicing GFP/RFP minigene ratio, 48 h. Potency, µM (doses to about 46.1 µM), for inactives: at the top dose ratio change, negative = inhibition, most hits filed as inhibitors. 0.01% of 200,000 active; active means well fitted inhibition curve with a large enough effect in the signal ratio, with a control signal flat, not every such curve was filed as active; inconclusive means small, poorly fitted or top-dose-only effect, or effect the other way, or a change in a side signal; the % refers to the signal ratio; further: potency means the concentration at half of the fitted maximal effect
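S3 HeLa cells stably expressing lamin A-EGFP splicing minigene plus DsRed2, 600 cells/well, 48 h compound exposure at 37C. Laser-scanning cytometry; analysed as GFP (500-530 nm)/RFP (575-640 nm) total intensity ratio; 0.5% DMSO vehicle.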
* hit, by the source's call; ? = inconclusive; . = no result given; [ ] = dose if it differs, or a comment. Unless noted, the call rests on the fitted dose curve; in most records, active means well fitted inhibition curve with a large enough effect (not every such curve was filed as active); inconclusive means small, poorly fitted or top-dose-only effect, or another doubt; inactive means no such curve, though single readings can be large or run the other way. Unless noted, on the % scale 0 is the no-effect control and ±100 the full control effect.

SMILES	ALDH1A1 block	PNC assembly inh	KinaseGlo FLuc	HPGD block	Lamin A splicing
CCOc1ccccc1-n1c(SCC(N)=O)nc2ccccc2c1=O	9%	-106*	0%	-5%	0%
O=S(=O)(NCCc1csc2nc(-c3ccc(F)cc3)nn12)c1ccc(Br)cc1	.	.	.	.	-10%[46 µM]
COc1ccc(/C=C/c2ccncc2)cc1OC	?	-97*	-10%	?	-17%
NS(=O)(=O)c1ccc(NC(=O)COC(=O)c2cc([N+](=O)[O-])ccc2Cl)cc1	-2%	.	.	.	.
CCC(C)NC(=O)c1c(C)oc2nc(C)nc(N3CCOCC3)c12 (centres undefined)	.	.	.	.	-8%[46 µM]
COC(=O)C(C)N1C(=O)S/C(=C/c2cc(C)n(-c3ccccn3)c2C)C1=O (centres undefined)	?	15	2%	-5%	0%
Cc1ccccc1C(=O)NCc1nnc(SCC(=O)N2CCN(c3ccccc3)CC2)n1C	10µM*	?	-1%	0%	-7%
CC(C)OC(=S)N/C(=N\S(=O)(=O)c1ccccc1)c1ccccc1	11µM*	35	2%	?	-5%
O=C(COC(=O)c1ccccc1Br)NCCN1C(=O)CSC1=O	14µM*	.	1%	.	-21%[46 µM]
CCOC(=O)C(C(=O)OCC)C(C(=O)OCC)N1CCOCC1 (centres undefined)	28µM*	21	-5%	22µM*	?
COc1cccc(N2CC(NC(=O)COc3ccccc3F)CC2=O)c1 (centres undefined)	.	.	.	.	6%[46 µM]
CCCCn1c(SCC2CCCO2)nc2cc(S(N)(=O)=O)ccc21 (centres undefined)	-4%	-26	-3%	-1%	25%
CSc1ccccc1NC(=O)COc1ccccc1Cl	-12%	60	-5%	25µM*	11%
COc1cccc(C(c2sc3nc(-c4ccco4)nn3c2O)N2CCN(c3ccccc3F)CC2)c1 (centres undefined)	.	.	.	.	-16%[46 µM]
CCC(C)(C)n1nnnc1CN(Cc1ccc(Cl)cc1)Cc1ccco1	10µM*	?	3%	-13%	1%
COCCn1c(=O)cnc2cnc(N3CCNCC3)nc21	?	.	-1%	?	.
COCC(C)NC(=O)c1cc(-c2cccc(OC)c2)on1 (centres undefined)	7%	-10	-5%	-13%	14%
Cc1ccc2nc(N3CCN(C(=O)C4COc5ccccc5O4)CC3)sc2c1 (centres undefined)	.	.	.	.	5%[46 µM]
CCOc1ccc(S(=O)(=O)Nc2ccc(S(=O)(=O)N3CCOCC3)cc2)cc1	?	?	2%	-14%	-1%
COC(=O)[C@@H]1C[C@@H]2CC[C@@H](O)C[C@@H]2N1Cc1ccc(N2CCOCC2)cc1	?	.	-5%	-12%	.
O=C(c1ccncc1)N1CCC[C@@]2(CCN(Cc3ccccc3)C2)C1	4%	.	0%	-4%	.
O=C(Nc1cccc(F)c1)N1CC2(CCN(C(=O)c3ccco3)CC2)C1	11µM*	.	-5%	-10%	.
O=C(/C=C/c1ccc(Br)o1)NCCCN1CCOCC1	2µM*	.	-2%	.	.
COCCn1c(C)cc(/C=C2/NC(=O)N(c3cccc(Cl)c3)C2=O)c1C	?	.	1%	.	0%[46 µM]
O=C(CSc1ccc([N+](=O)[O-])cc1)NCC1CCCCC1	28µM*	.	-2%	.	.
SMILES	ALDH1A1 block	PNC assembly inh	KinaseGlo FLuc	HPGD block	Lamin A splicing
Cc1ccccc1CN(c1ccc(C(=O)N2CCCC2)cc1)S(C)(=O)=O	?	22	7%	-10%	-5%
CCCCC1=CC2=C(OC(C)=O)C(=O)C(C)(OC(=O)C3CCCC3)C(=O)C2=CO1 (centres undefined)	-4%	.	-5%	-21%	.
COc1ccc(N2C(=O)CC(Sc3nnnn3-c3ccc(F)cc3)C2=O)cc1 (centres undefined)	2.5µM*	.	1%	.	?
CCCc1[nH]n(-c2nc3ccccc3s2)c(=O)c1C=NCC1CCCO1 (centres undefined)	25µM*	-20	1%	-20%	-4%
O=C(O)CCSCc1ccc(I)cc1	4%[13.5 µM]	.	-3%[7.66 µM]	-6%	.
CC(C)c1ccc(N2C(=O)N(Cc3ccccc3Cl)c3ccccc3S2(=O)=O)cc1	.	.	.	.	-8%[46 µM]
CCOC(=O)Cc1csc(NC(=O)NC2(C(F)(F)F)Oc3ccccc3O2)n1	-16%	-7	1%	35µM*	-5%
COc1ccc(C(=O)NC(=O)Nc2cc(C)ccn2)cc1	13µM*	?	.	.	-7%
CC(C)OCCCNc1ncnc2c1[nH]c1ccccc12	?	-97*	-3%	-28%	?

Screens as filed in PubChem BioAssay.
